The values below come from the OligoGym collection.
Further: reference of the scale not given here.

For one assay, the target named is TRIM23. Kind of assay: pooled miR-30 sensor sort-seq; sequence = guide strand. To be noted: shRNA.
For AACTTCTGTAAACTGCTGCTGC, the sensor-assay potency score (higher = more potent) was 0.168.

Take TACATGTTCTGTGTGAGCCATT: the sensor-assay potency score (higher = more potent) was -1.01.

In the case of ATCAACAACACTTAGAGCCATT, the sensor-assay potency score (higher = more potent) was -1.25.

The sequence TTTCCGTTAACAACTTTGCAAG showed a sensor-assay potency score (higher = more potent) of -1.22.

The sequence TACTGAATGCTTGTGACCCTGG gave a sensor-assay potency score (higher = more potent) of 0.0097.

Sequence AACTCTACAATCATCCTGCTGC had a sensor-assay potency score (higher = more potent) of 0.546.

The next assay deals with TRIM25. The description is as above. To be noted: shRNA.
Take TTGAGAGATGTTGAGTTCGGAT: the sensor-assay potency score (higher = more potent) was -0.803.

The sequence TTTCCGTGTATTCTTGTTGTAG displayed a sensor-assay potency score (higher = more potent) of -0.308.

The sequence TAAATGGTGTCAAACTTGCTGT gave a sensor-assay potency score (higher = more potent) of -0.555.

TTGTTGTAGCTGCTCCACCTTT came in with a sensor-assay potency score (higher = more potent) of -0.889.

The sequence TTGAGGTCTATGGTGCTCTGGT registered a sensor-assay potency score (higher = more potent) of -0.448.

On to TTGAGTTCGGATGTGAGCTGGT, for which the sensor-assay potency score (higher = more potent) came to 0.643.

TTTAATGTAATACTCCAGGAGC: the sensor-assay potency score (higher = more potent) was -0.733.

In turn, TTGTTTTAAATCCACTAACTGT came in with a sensor-assay potency score (higher = more potent) of -0.521.

For the sequence TATAGCACTCTGACAGAGCCAC, the sensor-assay potency score (higher = more potent) is -0.415.

TTTATCTTCCTTGTCGAGGTGG: the sensor-assay potency score (higher = more potent) was determined as 0.408.

Turning to TTGTGCTGGGAACATTTGCGGC, the sensor-assay potency score (higher = more potent) is -1.66.

TAAATCCACTAACTGTTCCGGG displayed a sensor-assay potency score (higher = more potent) of -0.339.

In the next assay the target is TRIM2. The description is as above. The note with it: shRNA.
As to TTCCATTTGTAGATGCAGCTAC, the sensor-assay potency score (higher = more potent) came to 0.668.

TTCCATTTGAATCCACTGCTAC showed a sensor-assay potency score (higher = more potent) of -0.305.

The sequence TATTGCTATTTACAGCTGCAAA gave a sensor-assay potency score (higher = more potent) of -1.54.

Take TTAATTGAAAGTTTCATTGTAG: the sensor-assay potency score (higher = more potent) was found to be 0.799.

As for ATCACTTTCAGCTTAAACGGGC, the sensor-assay potency score (higher = more potent) was -0.591.

In the case of TTTCATTGTAGACTAAAGCATC, the sensor-assay potency score (higher = more potent) is -0.921.

For TAAAATTCCATCACATTCCCAT, the sensor-assay potency score (higher = more potent) came out at 0.363.

TTTCCAGTGCTGTACATGCTTG had a sensor-assay potency score (higher = more potent) of -1.12.

Take TAGAGTCTCAGAGACAGGGTAA: the sensor-assay potency score (higher = more potent) is -0.389.

On to TTGAATCCACTGCTACACCTGT, for which the sensor-assay potency score (higher = more potent) is -0.182.

TTTTTGTCTTAAATTTCCCATC: the sensor-assay potency score (higher = more potent) was -1.5.

TTGTCTTAAATTTCCCATCGGA registered a sensor-assay potency score (higher = more potent) of 0.291.

In another assay the target is TRIM38. The assay is described as above. To be noted: shRNA.
Sequence TTCACATCGAAGTAAAGCTTGG yielded a sensor-assay potency score (higher = more potent) of -0.536.

Take TTTTGTCACAGCTTTCTGGAGC: the sensor-assay potency score (higher = more potent) was -0.543.

TTTCCATTTAGTTATTCGCATT yielded a sensor-assay potency score (higher = more potent) of -1.66.

For TTAGTTATTCGCATTGCTGTGG, the sensor-assay potency score (higher = more potent) amounted to 0.226.

TAAACCTGGAAATAGGGCCGGA had a sensor-assay potency score (higher = more potent) of -0.714.

Take TACGTCTTCAACAAGAGCTGTG: the sensor-assay potency score (higher = more potent) is -0.0393.

TTTCTTTTTGCACAGCCTGAGG gave a sensor-assay potency score (higher = more potent) of -1.54.

In turn, TATAAAAGGATACAACTCCGGC showed a sensor-assay potency score (higher = more potent) of -0.57.

For the sequence TAACATTTTCTTCACATCGAAG, the sensor-assay potency score (higher = more potent) is -1.18.

As to TTAACATTTTCTTCACATCGAA, the sensor-assay potency score (higher = more potent) is -0.794.
